In PubChem BioAssay AID504326 (The Scripps Research Institute Molecular Screening Center, 2011) one finds activation data, which are given here for 41 compounds.

Screen size: about 340,000 compounds; about 990 (0.29%) were called active. This is one part of a sample in which actives are shown more often than they occur. A number with no mark means an inactive call. Cut-off read from the data, not from the text of the source: active = activation above about 18%; inactive = the rest.

The target of the assay is Mu-type opioid receptor (Homo sapiens) + Delta-type opioid receptor (Homo sapiens) (UniProt P35372+P41143). The experiment in a line: inducers of mu-delta opioid receptor heterodimers – cell-based, luminescence, primary screen (AID 504326).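 Note: 0% = vehicle-treated cells and 100% = reference agonist.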 To be noted: cells, OPRM1-OPRD1 heterodimerization, at 9.3 µM, hits give high values.
Sequence of Mu-type opioid receptor (Homo sapiens) + Delta-type opioid receptor (Homo sapiens) (P35372 whole entry, looked up): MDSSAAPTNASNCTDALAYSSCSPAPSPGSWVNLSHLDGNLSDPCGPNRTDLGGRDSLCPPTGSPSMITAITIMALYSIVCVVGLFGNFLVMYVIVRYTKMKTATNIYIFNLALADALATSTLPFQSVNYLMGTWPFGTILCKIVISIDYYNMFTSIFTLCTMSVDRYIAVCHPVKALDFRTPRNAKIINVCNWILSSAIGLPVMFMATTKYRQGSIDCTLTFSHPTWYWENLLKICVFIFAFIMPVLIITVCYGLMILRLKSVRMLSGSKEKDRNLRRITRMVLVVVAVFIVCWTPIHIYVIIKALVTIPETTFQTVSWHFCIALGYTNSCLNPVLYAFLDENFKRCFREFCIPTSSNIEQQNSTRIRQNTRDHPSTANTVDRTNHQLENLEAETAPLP
Sequence of Mu-type opioid receptor (Homo sapiens) + Delta-type opioid receptor (Homo sapiens) (P41143 whole entry, looked up): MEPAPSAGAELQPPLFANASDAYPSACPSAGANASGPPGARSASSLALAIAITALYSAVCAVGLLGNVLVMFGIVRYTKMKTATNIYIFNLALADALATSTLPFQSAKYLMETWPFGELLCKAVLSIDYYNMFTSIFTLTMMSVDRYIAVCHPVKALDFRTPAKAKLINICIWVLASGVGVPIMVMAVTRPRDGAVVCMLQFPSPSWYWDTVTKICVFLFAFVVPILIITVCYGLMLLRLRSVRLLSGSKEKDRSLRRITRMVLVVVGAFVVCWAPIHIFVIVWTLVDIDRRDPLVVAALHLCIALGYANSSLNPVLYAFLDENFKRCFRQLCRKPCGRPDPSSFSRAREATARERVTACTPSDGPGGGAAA
Take `COCC(=O)Nc1ccc(Br)cc1`: the activation was -3.01%.

Turning to `CSc1sc(C)cc1C1C(C#N)=C(N)N(c2cccnc2)C2=C1C(=O)CCC2` (stereo unspecified), the activation is -1.23%. Consider `CN(C)CCCN(C(=O)c1ccc(S(=O)(=O)N2CCCCCC2)cc1)c1nc2ccc(Br)cc2s1`, for which the activation is 1.54%. Under `CCN1C(=NCCc2cccnc2)N[C@@H](c2ccccc2)C(C(=O)OC)=C1C` stands 0.22%; under `CC(c1ccccn1)N(C)C(=O)c1ccc2nc(Cc3cccc(Cl)c3)oc2c1` (stereo unspecified), -0.53%; under `CCOc1ccc(OCC)c(-c2c(=O)n(OCc3ccc(Cl)cc3)c3ccccc3[n+]2[O-])c1`, -0.14%. To `CCCC(=O)NC(C)C(c1cccs1)N1CCN(c2ccccc2)CC1` (stereo unspecified) belongs 25.9% (active). Under `CCOC(=O)C1=C(C)c2ccccc2OC1(C)C(=O)OCC` (stereo unspecified) stands -0.33%; under `COC(=O)C1=C(O)/C(=C/c2ccc(OCC(=O)Nc3ccccc3)cc2)N=C1C`, -3.18%; under `COc1cc(/C=N/NC(=O)c2ccoc2C)ccc1OCCN1CCCCC1`, -0.79%.

`COCCCNc1nc2c(-c3cccc(C)c3)nnn2c2ccc(Cl)cc12`: the activation is 41.8% (active). To `C=CCOc1ccc(/C=C/C(=O)OC(C)C(=O)Nc2ccc(NC(C)=O)cc2)cc1` (stereo unspecified) belongs -0.11%.

Take `Cc1ccc(O)c(NC(=S)NC(=O)COc2ccc(Br)cc2)c1`: the activation was 22.7% (active). Under `O=C(NCc1ccc(Cl)c(Cl)c1)c1cccnc1` stands 0.81%; under `Cc1ccc(C)c(N(CC(=O)NCc2ccco2)C(=O)CCC(=O)Nc2ccccn2)c1`, -3.72%. As for `COc1ccc2sc(N(CCCN(C)C)C(=O)c3ccc(S(=O)(=O)N(C)C4CCCCC4)cc3)nc2c1`, the activation was -0.93%.

With `O=C(NCc1ccccc1)c1onc(CSc2ccncc2)c1C(=O)NCc1ccccc1`, the activation is -1.19%.

As for `O=C(NCCc1ccc2c(c1)OCCO2)c1cc2ccccc2o1`, the activation is -0.68%.

On to `Nc1c(Cl)cc(S(N)(=O)=O)cc1S(N)(=O)=O`, for which the activation is -5.23%. `Cc1cc(C)c(S(=O)(=O)N2C=CC(C(F)(F)F)=NCC2)c(C)c1`: the activation was 0.24%.

Turning to `COCCOC1CCN(C(=O)c2ccc(OC)c(OC3CCN(C(C)C)CC3)c2)CC1`, the activation was -3.67%.

On to `COc1ccc(Cc2nnc(N/N=C/c3ccccc3O)[nH]c2=O)cc1OC`, for which the activation is -0.28%. As for `CC1CCCCC12NC(=O)N(CC(=O)OCC(=O)NCc1ccc(F)cc1)C2=O` (stereo unspecified), the activation is -0.67%. In the case of `CN(C)CCCN(C(=O)c1ccc(S(=O)(=O)N2CCCc3ccccc32)cc1)c1nc2ccc(F)cc2s1`, the activation is 268% (active).

With `COc1cccc(/C=N/Nc2cc(C)nc(-c3ccccc3O)n2)c1O`, the activation was 35.6% (active). With `COc1cccc(CNc2nc(C(F)(F)F)nc3ccccc23)c1`, the activation was 5.18%. Consider `Cc1ccc(-n2c(SCC(=O)NCCC3=CCCCC3)nc3n[nH]c(C)c3c2=N)cc1Cl`, for which the activation is 27.3% (active). As for `Cc1cc(C)c2c(=O)[nH]c(SCC(=O)Nc3ccc(Br)cc3)nc2n1`, the activation is 2.08%. Under `COC(=O)C1=NNC2(c3ccc(C)cc3)C(=O)N(c3cccc(C)c3C)C(=O)C12` (stereo unspecified) stands -4.85%; under `CCOC(=O)Cc1ncccc1C(=O)Nc1ccc(OC(F)(F)F)cc1`, -3.8%; under `CC(C)CC(=O)N=C1SC2CS(=O)(=O)CC2N1CCc1ccccc1` (stereo unspecified), -2.17%. To `COc1ccc(C(CNCC(=O)Nc2ccccc2F)N(C)C)cc1` (stereo unspecified) belongs 149% (active); to `Cc1ccc2cccc(O)c2[n+]1[O-]`, 4.35%; to `CC(C)(C)C(=O)NC(NC(=S)Nc1ccc(S(N)(=O)=O)cc1)C(Cl)(Cl)Cl` (stereo unspecified), 0.71%. Consider `COc1ccc(NC(=O)CCC(=O)Nc2cc(OC)c(NC(=O)c3ccco3)cc2OC)c(OC)c1`, for which the activation is 0.82%. Under `FC(F)(F)c1ccc2nnc(-c3c(Cl)cccc3Cl)n2c1` stands -0.01%; under `CCc1ccc(C(CNc2nc(C(F)(F)F)nc3ccccc23)N(C)C)cc1` (stereo unspecified), 81.6% (active); under `CCN(CC(=O)Nc1ccc(S(=O)(=O)N2CCCC2)cc1)CC(=O)Nc1cccc(OC)c1`, -3.32%. Under `CCCCN(C(=O)COc1ccc(NC(C)=O)cc1)C1CCS(=O)(=O)C1` (stereo unspecified) stands -1.71%; under `CC(=O)NC(NC(=S)Nc1c(C)n(C)n(-c2ccccc2)c1=O)C(Cl)(Cl)Cl` (stereo unspecified), -0.74%; under `O=C(Nc1ccncc1)c1cc(-c2ccccn2)nc2ccc(Br)cc12`, -0.71%.
